The full ranking holds about 110,000 compounds; the median of “z-score” is about -0.1, and the highest 2% start at about 2. Shown is part of a subset that was picked to be rich in the highest values. Active and inactive are the calls of the source.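 The calls were made as follows: active = z-score in the third read window above 3 or below -3; inactive = the rest.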
Biological target: Metabotropic glutamate receptor 8 (Rattus norvegicus) (UniProt P70579)
Experiment: mGluR8 Gi/Go-coupled signaling modulation – cell-based, rat, thallium flux, HTS, primary screen (AID 488969)
Conditions: HEK293 rat mGluR8, GIRK (G protein-gated inwardly rectifying potassium channel) thallium flux, FluoZin2; at 10 µM; stronger effect = higher value; submaximal glutamate (EC20) added with thallium

Chain of Metabotropic glutamate receptor 8 (Rattus norvegicus) (P70579 whole entry, looked up): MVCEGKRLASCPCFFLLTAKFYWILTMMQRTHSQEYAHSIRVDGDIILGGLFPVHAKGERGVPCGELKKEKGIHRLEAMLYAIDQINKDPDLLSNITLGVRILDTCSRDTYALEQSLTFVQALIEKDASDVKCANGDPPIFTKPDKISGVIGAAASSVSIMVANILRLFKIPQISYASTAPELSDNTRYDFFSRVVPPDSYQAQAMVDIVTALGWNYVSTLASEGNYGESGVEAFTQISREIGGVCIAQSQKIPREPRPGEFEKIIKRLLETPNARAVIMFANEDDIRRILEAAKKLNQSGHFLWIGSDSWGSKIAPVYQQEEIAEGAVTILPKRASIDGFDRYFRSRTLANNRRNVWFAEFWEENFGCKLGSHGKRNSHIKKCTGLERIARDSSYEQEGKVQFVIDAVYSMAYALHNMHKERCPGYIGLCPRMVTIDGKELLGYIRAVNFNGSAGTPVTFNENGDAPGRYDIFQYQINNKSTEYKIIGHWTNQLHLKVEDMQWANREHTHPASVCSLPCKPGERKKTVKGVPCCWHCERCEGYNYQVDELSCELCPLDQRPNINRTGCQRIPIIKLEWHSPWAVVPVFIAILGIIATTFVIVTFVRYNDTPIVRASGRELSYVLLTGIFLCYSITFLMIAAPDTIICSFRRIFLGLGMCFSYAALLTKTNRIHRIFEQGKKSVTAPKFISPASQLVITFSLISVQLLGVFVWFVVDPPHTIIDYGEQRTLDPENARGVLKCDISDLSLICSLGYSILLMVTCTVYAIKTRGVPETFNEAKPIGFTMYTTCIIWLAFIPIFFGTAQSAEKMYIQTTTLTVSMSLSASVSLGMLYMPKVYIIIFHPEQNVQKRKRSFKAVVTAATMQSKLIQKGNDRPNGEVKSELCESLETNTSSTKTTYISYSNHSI

Row | SMILES | z-score
1 | O=C(NC1CCCCCC1)C1C2C=CC3(CN(Cc4cccnc4)C(=O)C13)O2 (configuration not stated) | 0.211
2 | COc1ccc(/C=C2\C(=O)NC(=S)N2C(=O)c2ccc(F)cc2)cc1 | 3.14 (active)
3 | CCOC(=O)c1c(CN2CCN(CCO)CC2)n(C)c2cc(Br)c(OC)cc12 | 0.864
4 | CC1CCCN(c2ccc(C(=O)OCC(=O)N3c4ccccc4Sc4ccccc43)cc2[N+](=O)[O-])C1 (configuration not stated) | -0.269
5 | CC(C)c1ccc2[nH]c(O)c(N=NC(=O)c3cccc(S(=O)(=O)N4CCCCC4)c3)c2c1 | -0.156
6 | C=CCNC(=O)c1ccc(-c2nc(-c3ccc(Cl)c(Cl)c3)cs2)cc1 | -0.148
7 | CCc1c(C(=O)Nc2nnc(C3CC3)s2)csc1C | 1.09
8 | CCCCn1c(-c2cccnc2)n[nH]c1=S | -0.106
9 | COc1ccc(C(=S)N2CCCCCC2)cc1 | -0.075
10 | O=C(CCS(=O)(=O)c1ccc(Br)cc1)Nc1cc(F)ccc1F | -0.0256
11 | CN1C(=O)CSC1=NCC12CC3CC(CC(C3)C1)C2 | -0.123
12 | COc1cc(C2N(c3ccc(F)cc3)C(=O)C3CCCN32)cc(OC)c1OC (configuration not stated) | 0.416
13 | O=S(=O)(Nc1ccc(N2CCCCC2)cc1)c1cccs1 | -0.488
14 | COc1ccccc1-n1cnnc1SCC(=O)N1CC(=O)Nc2ccccc21 | -0.0356
15 | CC(C)CN1C(=O)/C(=C/c2cccs2)NC1=S | 15.8 (active)
16 | CCCNC(=S)N1CCC(c2nc3cc(C)c(C)cc3[nH]2)CC1 | -0.228
17 | Cc1ccc(C(=O)N2CC(=O)Nc3ccc(F)cc3C2c2ccccc2)cc1[N+](=O)[O-] (configuration not stated) | -0.229
18 | C=C(C)c1cccc(C(C)(C)NC(=O)Nc2ccc(C)cn2)c1 | -0.34
19 | COCCN1C(=O)c2ccccc2C(C(=O)NCC2CCCO2)C1c1c[nH]c2ccccc12 (configuration not stated) | -0.121
20 | COc1ccc(S(=O)(=O)N2CCN(C(=O)NCc3ccccc3)CC2)cc1 | -0.0685
21 | O=C(Cn1c(=O)[nH]c2ccsc2c1=O)NC1CCCCCC1 | 8.37 (active)

Row | SMILES | z-score
22 | COc1ccc(C)cc1NC(=O)Nc1ccccc1 | 11.5 (active)
23 | Cc1ccc(C(=O)NC(=S)Nc2ccc(S(=O)(=O)N(C)c3ccccc3)cc2)cc1 | 0.95
24 | CN(C)c1ccc(/C=N/NC(=S)NCc2ccco2)cc1 | 0.0065
25 | O=C(COc1ccc(Cl)cc1)Nc1nnc(-c2ccc3c(c2)CCCC3)o1 | -0.441
26 | C/C=C/Cn1c(Br)nc2c1c(=O)n(C)c(=O)n2C | 1.47
27 | CC(C)NC(=S)N/N=C/c1cc(Br)ccc1O | 6.43 (active)
28 | COc1ccc(OC)c(NC(=O)C2CCCCC2)c1 | -0.385
29 | CC(=O)Nc1nc2c(F)cccc2s1 | 0.033
30 | COc1ccc(CNC(=O)CN(Cc2ccc(C)cc2)S(=O)(=O)c2ccc(Cl)cc2)cc1 | 0.0059
31 | O=c1[nH]cnc2c1sc1nc3c(c(-c4ccc(Cl)cc4)c12)CCC3 | -0.722
32 | CN(C)S(=O)(=O)c1cccc(NC(=O)Cc2ccc(Cl)cc2)c1 | 4.58 (active)
33 | Nc1c(CO)nnn1-c1ccccc1 | -0.379
34 | Cc1cc2cc(C(c3nnnn3C(C)(C)C)N(Cc3ccco3)CC3CCCO3)c(=O)[nH]c2cc1C (configuration not stated) | -0.208
35 | CCc1ccc(OCCOCC(O)CNC(C)CC)cc1 (configuration not stated) | 0.0842
36 | COc1ccc(-c2cc(C(F)(F)F)nc(SCC(=O)NCCN3CCOCC3)n2)cc1OC | 0.846
37 | O=C(Nc1ccc(Br)c(C(F)(F)F)c1)c1ccccc1 | 0.42
38 | O=C(Cc1ccccc1)Nc1ccc(N2CCOCC2)cc1N1CCOCC1 | -0.544
39 | Cc1cc(=O)[nH]c(SCC(=O)NCCc2ccccc2)n1 | 1.96
40 | Cc1nc2ncnn2c(C)c1CCC(=O)Nc1csc(N)n1 | -0.0552
41 | C/C(=N/Nc1ccc(F)cc1)c1ccc(Cl)s1 | 0.13
42 | CCCN(CCC)CCCOC(=O)c1ccc(Cl)cc1Cl | 3.95 (active)

Row | SMILES | z-score
43 | Cc1ccc(CNC(=O)Cc2csc(Nc3nc(=S)[nH]c4ccccc34)n2)cc1 | 10.7 (active)
44 | CCc1ccccc1NC(=S)N1CCC(C(=O)c2ccc(F)cc2)CC1 | 0.202
45 | COC(=O)C(NC(=O)c1ccco1)(Nc1cc(C)ccn1)C(F)(F)F (configuration not stated) | 0.329
46 | Fc1cccc2sc(Nc3nc4cc5c(cc4s3)OCCO5)nc12 | 2.25
47 | COc1ccc(N2CCN(CCCNC(=O)Nc3ccccc3)CC2)cc1 | 0.121
48 | Cc1ccccc1Cn1c(CN2CCc3ccccc3C2)nc2c1c(=O)n(C)c(=O)n2C | -0.399
49 | CCNc1nc(NC(C)CC)nc(Oc2ccc(=O)[nH]n2)n1 (configuration not stated) | -0.162
50 | CN(/N=C/c1cccnc1)c1cnn(-c2ccc(F)c(Cl)c2)c(=O)c1Cl | -0.0102
51 | CC(C)(C)c1ccc(C(=O)NCC(=O)OCC(=O)Nc2ccc3c(c2)OCCO3)cc1 | 0.131
52 | CCCN1C2=C(C(=O)CCC2)C(c2ccc(F)cc2)C2=C1c1ccccc1C2=O (configuration not stated) | -0.266
53 | Cc1cccc(CSc2ncnc3c2cnn3Cc2ccccc2)c1 | -0.46
54 | CCN1C(=O)/C(=C\N(C)C)NC1=S | -0.121
55 | Cn1nnnc1SCC(=O)Nc1ccccc1C(=O)NCc1ccccc1 | 0.00964
56 | O=C(c1ccccc1Cl)N1CCc2ccccc2C1 | -1.42
57 | Cc1ccc2c(Cl)cc(Cl)c(OCC(=O)NCc3ccco3)c2n1 | 3.48 (active)
58 | CCOC(=O)c1c(C)[nH]c(C(=O)COC(=O)CNC(=O)c2ccc(Cl)cc2)c1C | 5.97 (active)
59 | C=CCN(CC=C)C(=S)NC(=O)c1ccc(-c2ccccc2)cc1 | 11.4 (active)
60 | CC(C)(C)c1nnc(N/N=C/c2ccc(Br)cc2)n(N)c1=O | 0.0626
61 | CCN1C2=NCCCN2c2ccccc21 | 0.0152
62 | CCOc1cccc(CNCCO)c1OCc1ccc(Cl)cc1Cl | 0.93
